The values below come from PubChem BioAssay (NCATS).

Values without a mark were called inactive. Results filed as inconclusive are left out. Active and inactive are the calls of the source. Unless noted, the call rests on the fitted dose curve; in most records, active means well fitted curve in the direction sought with a large enough effect; inconclusive means small, poorly fitted or top-dose-only effect, or another doubt; inactive means no such curve, though single readings can be large; an effect the other way counts as inactive or inconclusive.

Assay [1] can be described thus: AP1 Signaling Pathway (AID 357; active means well fitted curve in either direction with a large enough effect, not every such curve was filed as active; further: on the % scale 0 is the no-effect control and ±100 the full control effect). The note with it: ME-180 AP-1-bla reporter, EGF-induced, beta-lactamase ratio, 5 h; at 7.69 µM (top of the series) unless noted. In outline:
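Cells are seeded overnight, exposed to compound titrations and an EC50 level of EGF for 5 hours at 37 °C, then loaded with CCF4 dye for 2.5 hours. Beta-lactamase activity under the AP-1 element is read as a blue/green ratio.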

For assay [2], the target named is Cytochrome P450 1A2 (Homo sapiens) (UniProt P05177). The assay is described as follows: p450-cyp1a2 (AID 410; calls by dose curve; further: potency means the concentration at half of the fitted maximal effect). In outline:
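20nM CYP1A2 with 100uM Luciferin-ME (at Km) in 100mM KPO4; compound preincubated 10 min, NADPH regeneration added, 60 min at room temperature. Luciferin quantified by luminescence after detection reagent; normalized to 57 uM furafylline.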

Assay [3] is described as follows: Stat Signaling Pathway (AID 446; active means well fitted curve in either direction with a large enough effect, not every such curve was filed as active;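 further: ME-180 cervical cancer cells given 40 pM IL-6 alongside compound; SIE-controlled beta-lactamase reporter measured as 460/530 nm FRET emission ratio; on the % scale 0 is the no-effect control and ±100 the full control effect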). In outline: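 Screening format detects activators and inhibitors alike: ME-180 SIE-bla cells stimulated at 40 pM IL-6 for 5 hrs with compound, then dual-emission beta-lactamase read at 405 nm excitation.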
The target of assay [4] is Glucocorticoid receptor (Homo sapiens) (UniProt P04150). The assay is described as follows: GR-GFP Redistribution (AID 450;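 active means compounds whose dose series gives a full or clear partial fitted curve of increased nuclear translocation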; further: potency means the concentration at half of the fitted maximal effect). Conditions: U2OS GR-GFP nuclear translocation, laser cytometry, 2 h.
Chain of Glucocorticoid receptor (Homo sapiens) (P04150 whole entry, looked up, the tested form may be a part): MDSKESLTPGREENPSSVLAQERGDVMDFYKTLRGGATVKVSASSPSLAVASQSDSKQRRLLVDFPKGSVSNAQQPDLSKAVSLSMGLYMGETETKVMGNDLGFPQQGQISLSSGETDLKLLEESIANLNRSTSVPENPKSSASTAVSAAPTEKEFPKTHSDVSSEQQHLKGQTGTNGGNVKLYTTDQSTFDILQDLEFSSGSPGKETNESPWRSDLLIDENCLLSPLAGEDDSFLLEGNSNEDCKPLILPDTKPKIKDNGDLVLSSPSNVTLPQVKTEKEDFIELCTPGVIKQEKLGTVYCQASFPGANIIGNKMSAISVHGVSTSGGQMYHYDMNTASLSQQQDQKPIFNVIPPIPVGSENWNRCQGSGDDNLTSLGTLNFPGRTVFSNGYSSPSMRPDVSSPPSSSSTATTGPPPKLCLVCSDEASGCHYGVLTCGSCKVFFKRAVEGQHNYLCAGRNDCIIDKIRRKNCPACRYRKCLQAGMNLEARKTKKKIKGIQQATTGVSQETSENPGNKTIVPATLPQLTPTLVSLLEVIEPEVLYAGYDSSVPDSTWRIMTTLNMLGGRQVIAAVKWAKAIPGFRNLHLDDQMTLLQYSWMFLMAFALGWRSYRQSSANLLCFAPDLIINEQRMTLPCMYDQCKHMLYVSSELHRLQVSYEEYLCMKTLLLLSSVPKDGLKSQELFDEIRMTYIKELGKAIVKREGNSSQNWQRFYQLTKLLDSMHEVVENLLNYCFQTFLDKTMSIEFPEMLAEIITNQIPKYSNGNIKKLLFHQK
For assay [5] the target is unchanged. The assay is described as follows: GR-EFC Redistribution (AID 451; calls by dose curve; further: potency means the concentration at half of the fitted maximal effect). The note with it: CHO-K1 GR-EFC translocation, beta-gal luminescence, 2 h. In outline: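 CHO-K1 cells expressing nuclear EA and GR-ED fragments of b-gal; compounds titrated up to 46 uM final, 2 h at 37 C. GR nuclear translocation read as complemented b-gal luminescence after 1 h RT detection.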

The target of assay [6] is 3',5'-cyclic-AMP phosphodiesterase 4B (Homo sapiens) (UniProt Q07343). The assay is described as follows: qHTS Assay for Inhibitors of PDE-IV (AID 607; active means well fitted activation curve with a large enough effect in the main read-out, with a control signal flat, not every such curve was filed as active; further: % of control where 0% means no effect). The method in brief: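 The readout is membrane depolarisation from a cAMP-sensing CNG channel, detected with a potential dye at ex 535/em 590. Cells were HEK293-derived (endogenous PDE-IV) at 1000 cells/well, titrated up to 22.9 uM final.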
Chain of 3',5'-cyclic-AMP phosphodiesterase 4B (Homo sapiens) (Q07343 whole entry, looked up): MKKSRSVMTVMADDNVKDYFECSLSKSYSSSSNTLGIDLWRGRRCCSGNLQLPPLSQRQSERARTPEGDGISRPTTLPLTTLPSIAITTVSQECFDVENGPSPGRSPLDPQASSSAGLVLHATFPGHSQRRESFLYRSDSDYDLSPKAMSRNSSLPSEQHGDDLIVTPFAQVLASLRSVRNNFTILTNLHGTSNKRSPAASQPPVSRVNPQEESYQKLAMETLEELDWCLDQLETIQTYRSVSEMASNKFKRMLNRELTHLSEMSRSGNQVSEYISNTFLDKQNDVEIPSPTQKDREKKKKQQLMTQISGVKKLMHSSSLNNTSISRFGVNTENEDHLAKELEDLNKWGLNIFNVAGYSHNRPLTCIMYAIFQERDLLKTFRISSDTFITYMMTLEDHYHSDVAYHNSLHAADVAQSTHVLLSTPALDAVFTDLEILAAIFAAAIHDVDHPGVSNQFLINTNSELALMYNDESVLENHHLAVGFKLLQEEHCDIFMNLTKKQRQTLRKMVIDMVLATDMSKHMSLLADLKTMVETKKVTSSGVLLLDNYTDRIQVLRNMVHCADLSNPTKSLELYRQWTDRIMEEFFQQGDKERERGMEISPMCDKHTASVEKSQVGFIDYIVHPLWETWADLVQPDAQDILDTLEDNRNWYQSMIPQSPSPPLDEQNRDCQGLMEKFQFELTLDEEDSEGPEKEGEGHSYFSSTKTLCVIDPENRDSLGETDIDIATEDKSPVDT
In general terms: Quantitative high-throughput screening tests each substance at several concentrations.

Assay [7] can be described thus: qHTS Assay for Identification of Small Molecule Agonists for Hypoxia Response Element Signaling Pathway (AID 914; active means well fitted activation curve with a large enough effect in the signal ratio, with a control signal flat, not every such curve was filed as active; the % refers to the signal ratio; further: potency means the concentration at half of the fitted maximal effect). The note with it: ME-180 HRE-bla reporter, beta-lactamase ratio, CoCl2, 17 h; activation: hits give high values. In outline: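 ME-180 cells carrying an HRE-driven beta-lactamase reporter were treated with compounds in a titration series plus an EC50 level of CoCl2 for 17 h at 37 degrees Celsius; CCF4 readout as the 460nm/530nm ratio gave AC50 values.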

The target in assay [8] is Dual specificity protein kinase CLK4 (Homo sapiens) (UniProt Q9HAZ1). As to the kind of experiment: qHTS Assay for Inhibitors of CDC-like Kinase 4 (Kinase-Glo Assay) (AID 1770). Further: nearly all actives have a fitted effect of over 65% in size. Further: potency means the concentration at half of the fitted maximal effect. The method in brief:
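Recombinant human Clk4 (25 nM) phosphorylated RS repeat peptide (100 uM) with 1 uM ATP in Tris pH 7.5/MgCl2/EGTA/DTT/Triton buffer for 4.5 h at room temperature. Residual ATP was quantified by Kinase-Glo luciferase luminescence.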

Assay [9] has the same target. The assay is described as follows: qHTS Assay for Inhibitors of CDC-like Kinase 4 (ADP-Glo Assay) (AID 1771). Further: nearly all actives have a fitted effect of over 70% in size. Further: potency means the concentration at half of the fitted maximal effect. In outline: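 25 nM Clk4 with 100 uM RS repeat peptide and 1 uM ATP (final) in buffer with 2 mM MgCl2, 0.5 mM EGTA, 2.5 mM DTT, 0.01% Triton X-100; 1 h at room temperature; ADP-Glo luminescence for ADP formed.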
Assay [10] shares this target. As to the kind of experiment: qHTS Assay for Inhibitors of CDC-like Kinase 4 (ADP-FP Assay) (AID 1795). Further: nearly all actives have a fitted effect of over 60% in size. Further: potency means the concentration at half of the fitted maximal effect. The method in brief:
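Recombinant human Clk4 (6.25 nM) phosphorylated RS repeat peptide (100 uM) with 1 uM ATP in Tris pH 7.5/MgCl2/EGTA/DTT/Triton buffer for one hour. ADP was quantified by Transcreener competitive fluorescence polarization against an ADP calibration curve.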

A short description of assay [11]: NFAT Signaling Pathway (AID 444; active means well fitted curve in either direction with a large enough effect, not every such curve was filed as active;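 further: carbachol stimulus at about its EC50 of 1 µM final; on the % scale 0 is the no-effect control and ±100 the full control effect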). The note with it: Jurkat NFAT-bla M1, carbachol, beta-lactamase ratio, 5 h; at 7.69 µM (top of the series) unless noted. The method in brief:
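Jurkat cells with NFAT-driven β-lactamase reporter and co-expressed M1 receptor, stimulated with carbachol (final 1 uM, ~EC50), compound titration, 5 h at 37 °C. CCF4 loaded 1 h at RT; 460/530 nm ratio gave %activity and AC50.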

Assay [12] addresses Cytochrome P450 3A4 (Homo sapiens) (UniProt P08684). The assay is described as follows: qHTS Assay for Inhibitors and Substrates of Cytochrome P450 3A4 (AID 884). Further: potency means the concentration at half of the fitted maximal effect; nearly all actives have a fitted effect of over 50% in size. The method in brief:
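20 nM human CYP3A4 with 25 uM Luciferin-PPXE (at KM) in 200 mM KPO4, preincubated 10 min with compound; NADPH regeneration started a 60 min RT reaction. Luciferin detected by luminescence, normalized to 57 uM ketoconazole as full inhibition.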

The target is the same in assay [13]. The assay is described as follows: qHTS Assay for Activators of Cytochrome P450 3A4 (AID 885). Further: nearly all actives have a fitted effect of over 65% in size. The method in brief:
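Steps: enzyme/substrate mix dispensed; compound added, 10 min RT; NADPH regeneration solution added, 60 min RT; luciferin detection buffer stops reaction; 20 min later luminescence measured.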

Assay [14] addresses Ubiquitin carboxyl-terminal hydrolase 1 (Homo sapiens) (UniProt O94782). The assay is described as follows: Inhibitors of USP1/UAF1: Pilot qHTS (AID 504865).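 Further: rhodamine fluorescence freed from ubiquitin-rhodamine substrate followed over time; top concentration of the series differs between compounds; on the % scale 0 is the no-effect control and ±100 the full control effect; nearly all actives have a fitted effect of over 35% in size.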 The method in brief:
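USP1/UAF1 complex (1nM) preincubated with compound 15 min at room temperature, then Ub-Rho substrate (150nM final) added. Fluorescence read kinetically at 480/540 nm, 6 reads every 60 seconds. Buffer: 50mM HEPES pH 7.8, 0.5mM EDTA, 0.1 mg/ml BSA, 1mM TCEP, 0.01% Tween-20.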

The target in assay [15] is Mitogen-activated protein kinase 10 (Mus musculus) (UniProt Q61831). The assay is described as follows: JNK3 AlphaScreen Assay (AID 530; active means well fitted curve in either direction with a large enough effect, not every such curve was filed as active;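 further: kinase came from lysate of stimulated human HepG2 cells; signal reports phosphorylation of biotinylated GST-cJun 1-79 at Ser73 with 10 µM ATP; on the % scale 0 is the no-effect control and ±100 the full control effect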). In outline:
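Pre-activated (IL-1β/TNFα) JNK3 in HepG2 lysates phosphorylates biotin-GST-cJun(1-79), 10 uM ATP; anti-phospho-cJun(Ser73) AlphaScreen read at room temperature, pH 7.6 Tris buffer. Compounds pre-incubated 15 min as titrations.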
(In general: Alpha assays give light when donor and acceptor beads are brought close together.)

The target of assay [16] is Cytochrome P450 2D6 (Homo sapiens) (UniProt P10635). As to the kind of experiment: qHTS Assay for Inhibitors and Substrates of Cytochrome P450 2D6 (AID 891). Further: potency means the concentration at half of the fitted maximal effect; nearly all actives have a fitted effect of over 60% in size. In outline: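 Human CYP2D6 (5 nM) with 30 uM Luciferin-ME EGE (at Km) in 100 mM KPO4, compound preincubated 10 min, then NADPH regeneration system for 60 min at room temperature. Luciferin read by luminescence; normalized to 1.43 uM quinidine.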
Chain of Cytochrome P450 2D6 (Homo sapiens) (P10635 whole entry, looked up): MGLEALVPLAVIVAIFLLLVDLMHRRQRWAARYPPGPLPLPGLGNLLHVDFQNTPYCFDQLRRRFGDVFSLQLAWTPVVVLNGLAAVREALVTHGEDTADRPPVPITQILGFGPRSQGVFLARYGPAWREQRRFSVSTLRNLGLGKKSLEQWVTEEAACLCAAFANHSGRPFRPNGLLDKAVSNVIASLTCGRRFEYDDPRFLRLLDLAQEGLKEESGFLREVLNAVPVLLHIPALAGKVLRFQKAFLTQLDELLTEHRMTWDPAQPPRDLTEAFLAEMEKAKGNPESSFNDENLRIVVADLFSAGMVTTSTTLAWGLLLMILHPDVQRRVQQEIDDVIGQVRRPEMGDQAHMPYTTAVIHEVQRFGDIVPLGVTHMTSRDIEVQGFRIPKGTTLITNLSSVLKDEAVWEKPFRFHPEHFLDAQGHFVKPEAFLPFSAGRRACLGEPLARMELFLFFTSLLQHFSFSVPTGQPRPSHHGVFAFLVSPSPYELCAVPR

The target of assay [17] is Cytochrome P450 2C19 (Homo sapiens) (UniProt P33261). The assay is described as follows: qHTS Assay for Inhibitors and Substrates of Cytochrome P450 2C19 (AID 899). Further: potency means the concentration at half of the fitted maximal effect; nearly all actives have a fitted effect of over 60% in size. The method in brief:
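5 nM human CYP2C19 with 10uM Luciferin-H EGE (at KM) in 50mM KPO4, compound preincubated 10 min at 37C, then NADPH regeneration for 60 min at 37C. Luciferin read by luminescence after detection reagent; normalized to 57uM ketoconazole as full inhibition.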

The target in assay [18] is Lysosomal acid glucosylceramidase (Homo sapiens) (UniProt P04062). As to the kind of experiment: Glucocerebrosidase-p2 (AID 348; in the data active means potency below about 10 µM; further: potency means the concentration at half of the fitted maximal effect). Conditions: purified GBA, blue fluorogenic substrate, 40 min. The method in brief: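 Compounds titrated from 0.6 nM upwards against 0.2 nM enzyme in pH 5.9 citric acid/KH2PO4, taurocholate, tween-20; blue fluorogenic substrate 80 uM, 40 min room temperature, stopped and read Ex 365/Em 440 for AC50.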

Chain of Cytochrome P450 3A4 (Homo sapiens) (P08684 whole entry, looked up): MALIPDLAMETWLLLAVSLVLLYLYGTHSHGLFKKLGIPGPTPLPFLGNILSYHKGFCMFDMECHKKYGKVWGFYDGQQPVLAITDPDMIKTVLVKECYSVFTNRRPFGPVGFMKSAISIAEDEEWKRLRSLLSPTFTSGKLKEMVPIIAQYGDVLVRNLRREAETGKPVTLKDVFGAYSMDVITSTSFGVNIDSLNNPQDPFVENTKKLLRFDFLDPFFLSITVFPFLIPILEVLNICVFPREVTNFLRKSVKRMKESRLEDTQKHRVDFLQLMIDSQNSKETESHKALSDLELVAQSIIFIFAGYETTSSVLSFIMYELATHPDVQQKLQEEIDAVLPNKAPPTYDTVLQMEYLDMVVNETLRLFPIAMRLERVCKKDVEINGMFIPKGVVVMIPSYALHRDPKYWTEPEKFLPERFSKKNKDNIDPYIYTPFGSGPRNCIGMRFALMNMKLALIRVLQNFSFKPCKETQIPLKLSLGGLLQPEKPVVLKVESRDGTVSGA
Chain of Ubiquitin carboxyl-terminal hydrolase 1 (Homo sapiens) (O94782 whole entry, looked up): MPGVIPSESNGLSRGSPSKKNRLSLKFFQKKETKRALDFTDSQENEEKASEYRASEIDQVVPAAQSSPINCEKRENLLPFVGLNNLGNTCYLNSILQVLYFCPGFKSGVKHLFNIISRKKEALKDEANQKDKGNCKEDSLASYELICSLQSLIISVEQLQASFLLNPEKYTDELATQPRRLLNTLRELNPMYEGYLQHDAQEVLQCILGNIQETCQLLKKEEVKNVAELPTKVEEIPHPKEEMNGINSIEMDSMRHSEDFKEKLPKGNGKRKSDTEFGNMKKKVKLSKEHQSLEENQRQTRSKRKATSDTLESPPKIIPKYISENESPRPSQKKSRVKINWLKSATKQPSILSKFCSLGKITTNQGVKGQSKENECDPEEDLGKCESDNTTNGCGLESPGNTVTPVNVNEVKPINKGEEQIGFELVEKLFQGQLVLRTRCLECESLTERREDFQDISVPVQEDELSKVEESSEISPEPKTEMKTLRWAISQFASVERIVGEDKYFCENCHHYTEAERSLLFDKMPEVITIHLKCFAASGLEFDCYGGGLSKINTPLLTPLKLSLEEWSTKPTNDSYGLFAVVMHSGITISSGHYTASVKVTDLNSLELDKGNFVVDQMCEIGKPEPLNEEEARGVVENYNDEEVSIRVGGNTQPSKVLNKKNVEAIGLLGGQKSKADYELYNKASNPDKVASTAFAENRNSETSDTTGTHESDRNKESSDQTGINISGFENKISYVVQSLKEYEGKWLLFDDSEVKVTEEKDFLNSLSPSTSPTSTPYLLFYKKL
Chain of Dual specificity protein kinase CLK4 (Homo sapiens) (Q9HAZ1 whole entry, looked up): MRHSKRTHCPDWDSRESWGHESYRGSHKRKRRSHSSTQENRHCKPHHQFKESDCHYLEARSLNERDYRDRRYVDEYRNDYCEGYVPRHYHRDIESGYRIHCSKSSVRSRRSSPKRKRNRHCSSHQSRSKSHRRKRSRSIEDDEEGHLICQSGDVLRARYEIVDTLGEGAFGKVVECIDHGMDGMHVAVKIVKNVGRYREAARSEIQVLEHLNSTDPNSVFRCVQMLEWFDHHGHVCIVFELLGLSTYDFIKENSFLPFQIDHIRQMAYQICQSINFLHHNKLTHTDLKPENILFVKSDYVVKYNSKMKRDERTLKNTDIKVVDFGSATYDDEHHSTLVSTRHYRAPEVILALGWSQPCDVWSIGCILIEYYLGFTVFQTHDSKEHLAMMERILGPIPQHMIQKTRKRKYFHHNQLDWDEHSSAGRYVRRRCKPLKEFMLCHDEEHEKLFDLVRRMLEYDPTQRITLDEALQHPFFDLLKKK
Chain of Cytochrome P450 1A2 (Homo sapiens) (P05177 whole entry, looked up): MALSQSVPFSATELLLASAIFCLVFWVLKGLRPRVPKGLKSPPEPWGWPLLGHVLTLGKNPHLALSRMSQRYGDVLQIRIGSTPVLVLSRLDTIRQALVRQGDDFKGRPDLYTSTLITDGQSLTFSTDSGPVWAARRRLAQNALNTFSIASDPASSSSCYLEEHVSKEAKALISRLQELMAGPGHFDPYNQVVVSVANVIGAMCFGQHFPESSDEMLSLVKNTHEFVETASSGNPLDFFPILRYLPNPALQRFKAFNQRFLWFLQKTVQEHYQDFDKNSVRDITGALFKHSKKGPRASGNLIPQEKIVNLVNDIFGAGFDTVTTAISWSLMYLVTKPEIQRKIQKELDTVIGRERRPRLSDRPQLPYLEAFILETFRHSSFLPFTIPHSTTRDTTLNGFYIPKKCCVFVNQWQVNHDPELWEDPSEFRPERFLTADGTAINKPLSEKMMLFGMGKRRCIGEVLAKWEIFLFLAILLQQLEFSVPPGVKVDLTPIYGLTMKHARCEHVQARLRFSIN
Chain of Cytochrome P450 2C19 (Homo sapiens) (P33261 whole entry, looked up): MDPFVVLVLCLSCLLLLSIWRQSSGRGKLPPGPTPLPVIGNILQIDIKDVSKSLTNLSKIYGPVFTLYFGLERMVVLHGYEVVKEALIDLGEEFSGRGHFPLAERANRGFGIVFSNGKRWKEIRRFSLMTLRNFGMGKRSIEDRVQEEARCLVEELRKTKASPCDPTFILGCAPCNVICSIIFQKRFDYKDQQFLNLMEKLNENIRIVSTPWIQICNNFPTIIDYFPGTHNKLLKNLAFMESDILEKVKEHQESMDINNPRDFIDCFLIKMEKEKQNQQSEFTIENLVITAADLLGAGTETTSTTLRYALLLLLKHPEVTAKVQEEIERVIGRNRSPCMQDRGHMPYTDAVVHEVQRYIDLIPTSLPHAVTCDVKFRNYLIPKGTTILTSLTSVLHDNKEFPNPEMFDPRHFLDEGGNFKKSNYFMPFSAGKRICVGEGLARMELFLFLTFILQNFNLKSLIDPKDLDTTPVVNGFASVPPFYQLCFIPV

For `COc1ccc(-c2nc3cnc(N4CCOCC4)nc3n(-c3ccc(OC)cc3)c2=O)cc1`, the activity change, negative = inhibition in assay [1] was -5.89%. Besides, the Potency in assay [2] was 10 µM (active); in assay [4], > 9.22 µM; in [5], > 46 µM; in [7], 3.16 µM (active). Also, the compound was called inactive in assay [3]. The Potency entry in assay [6], in [8], in assay [9] and in assay [10] was “inactive” each time.
Take `Cc1cnc(CNc2ncnc3ccc(-c4ccccc4Cl)cc23)cn1`: the activity change, negative = inhibition in assay [1] was 14.6%; in [11], 7.91%. Besides, the Potency is 6.31 µM (active) in [2]; > 46 µM in [4]; > 46 µM in assay [5]; 2.51 µM (active) in assay [12]; 15.8 µM (active) in assay [8]; 14.1 µM (active) in [9]. Moreover, in [10], the Potency was 10 µM (active). Also, the outcome in assay [13] was inactive. The Potency result in assay [14] is “inactive”.
On to `Cc1cccc(CNc2ncncc2-c2ccccc2C)c1`, for which the figures for the activity change, negative = inhibition in assay [1] and in [11] were -10% and -10.9%, respectively. Moreover, the Potency in assay [2] is 2.51 µM (active); in assay [4], > 46 µM; in [5], > 46 µM; in [12], 0.398 µM (active); in assay [16], 3.98 µM (active). For the same compound, the compound was called inactive in [3] and in [13]. Also, the Potency entry in [15], in assay [8], in [9], in [10] and in assay [14] was “inactive” each time.
Consider `COc1cccc(Cn2c(=O)c(CCc3ccccc3)nc3cnc(N(C)C)nc32)c1`, for which the activity change, negative = inhibition is -2.39% in assay [1] and 6.19% in assay [11]. Also, the Potency in [2] is 15.8 µM (active); in [4], > 9.22 µM; in assay [5] it was > 46 µM; in [17], 0.794 µM (active). The outcome in assay [3] and in assay [13] was inactive. Also, the Potency result in assay [15], in assay [8], in assay [9] and in assay [10] was “inactive” throughout.
In the case of `c1cn(-c2ncnc3ccc(-c4ccoc4)cc23)cn1`, the Potency in assay [2] is 1.26 µM (active); in [4] it was > 46 µM; in assay [5], > 46 µM; in [12], 0.631 µM (active); in [8], 0.141 µM (active); in [9], 0.199 µM (active). Moreover, in [10], the Potency was 0.0708 µM (active). The activity change, negative = inhibition in [11] is -5.74%. Moreover, the compound was called inactive in assay [3] and in [13]. Besides, the Potency result in assay [6] and in assay [14] was “inactive” throughout.
`CN1CCN(c2ncnc3ccc(-c4ccccc4C(F)(F)F)cc23)CC1`: the results for the Potency in assay [18], in assay [4] and in assay [5] were > 11.4 µM, > 46 µM and > 46 µM, respectively. In assay [11], the activity change, negative = inhibition is -19.6%. Besides, the result in [3] was inactive. Moreover, the Potency entry in assay [15], in [6], in [8], in assay [9], in assay [10] and in assay [14] was “inactive” in each case.
